Shown are actives, neighbours in structure and some others; about 3.1% of the full set was active somewhere.
LEDGF integ inh: blockers of LEDGF/p75-dependent integrase strand transfer – biochemical, TR-FRET, high throughput, primary screen. TR-FRET IN-LEDGF/p75 DNA integration, Eu/Cy5. inhibition, % at 3.7 µM. 370,000 tested, 0.64% active;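 active = inhibition above the screen-wide mean plus 3 SD, cut at about 13% in these data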;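 note: signal is the Cy5 over europium emission ratio at 671 and 618 nm; 0% = plate median of compound wells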
MBD2 inh: inhibitors of MBD2 binding to methylated DNA, primary screen, biochemical, TR-FRET, DNA-binding domain, human | inhibition, % at 4.4 µM | MBD2 binding to methylated oligonucleotide | AID 686964, 2013 | 370,000 tested, 0.31% active; in the data active = inhibition above about 13%
Neddyl block: inhibitors of cullin neddylation, primary screen, biochemical, TR-FRET, uHTS, NAE and Ubc12 | NEDD8-conjugating enzyme Ubc12 (Homo sapiens) + NEDD8-activating enzyme E1 regulatory … | calls only at 25 µM | 360,000 tested, 0.58% active; in the data active = inhibition above about 36%
UHRF1 MBD2 ctr: UHRF1 methylated DNA binding inhibitors, primary screen, counter-screen for MBD2 inhibitor project, biochemical, TR-FRET, human UHRF1, single concentration | E3 ubiquitin-protein ligase UHRF1 (Homo sapiens), Q96T88 | UHRF1 binding to methylated oligo | inhibition, % at 4.4 µM | 370,000 tested, 0.75% active | AID 687016, 2013;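 note: UHRF1 SRA domain binding a hemimethylated CpG hairpin DNA probe; 0% = median of test compound wells and 100% = reference inhibitor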
Target sequence (Q96T88 whole entry, looked up, the tested form may be a part): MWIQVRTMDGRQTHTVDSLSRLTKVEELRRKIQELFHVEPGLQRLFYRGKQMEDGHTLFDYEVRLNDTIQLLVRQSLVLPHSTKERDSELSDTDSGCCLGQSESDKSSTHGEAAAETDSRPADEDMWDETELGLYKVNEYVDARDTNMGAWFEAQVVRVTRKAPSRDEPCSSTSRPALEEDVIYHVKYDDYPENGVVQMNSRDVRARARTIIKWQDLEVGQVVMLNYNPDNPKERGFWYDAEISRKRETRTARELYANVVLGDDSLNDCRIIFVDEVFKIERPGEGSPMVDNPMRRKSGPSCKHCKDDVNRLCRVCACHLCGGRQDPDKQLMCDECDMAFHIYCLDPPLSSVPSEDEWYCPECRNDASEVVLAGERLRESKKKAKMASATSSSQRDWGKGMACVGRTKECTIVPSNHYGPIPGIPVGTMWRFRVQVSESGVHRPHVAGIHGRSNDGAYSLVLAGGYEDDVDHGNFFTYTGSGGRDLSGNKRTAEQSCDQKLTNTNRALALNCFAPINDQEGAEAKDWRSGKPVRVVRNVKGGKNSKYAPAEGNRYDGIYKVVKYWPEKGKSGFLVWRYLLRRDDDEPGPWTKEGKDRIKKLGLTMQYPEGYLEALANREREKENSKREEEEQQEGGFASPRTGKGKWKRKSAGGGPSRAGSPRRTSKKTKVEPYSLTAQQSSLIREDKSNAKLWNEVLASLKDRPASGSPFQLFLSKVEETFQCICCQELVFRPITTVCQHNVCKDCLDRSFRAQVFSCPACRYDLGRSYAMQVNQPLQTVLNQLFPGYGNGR
proKLK7 act: proKLK7 zymogen activators, primary screen, biochemical, fluorescence intensity | purified proKLK7, EDANS-DABCYL substrate fluorescence; 100% is mature enzyme control, 0% vehicle | activation, % at 7 µM | 370,000 tested, 0.9% active | AID 652039, 2013;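 active = activation above the mean of all tested compounds plus 3 SD, computed per campaign excluding outliers beyond control limits, cut at about 13% in these data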
Rin1 Abl inh: inhibitors of Rin1-Abl protein binding, primary screen, biochemical, TR-FRET; 360,000 tested, 0.4% active; inhibition, % at 7.35 µM; AID 588664, 2011; Tyrosine-protein kinase ABL1 (Homo sapiens) + Ras and Rab interactor 1 (Homo sapiens), …; in the data active = inhibition above about 5%, passing the limit was not always enough
UHRF1 ctr MBD2: UHRF1 methylated DNA binding inhibitors, counter-screen for MBD2 inhibitor project, biochemical, TR-FRET, human UHRF1 | UHRF1 binding to methylated oligonucleotide | inhibition, % at 4.4 µM | shares compounds with MBD2 inh | 1,000 tested, 25% active;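 note: UHRF1 SRA domain binding a labeled hemimethylated CpG hairpin DNA; 0% = vehicle only and 100% = reference inhibitor with vehicle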
MBD2 confirm: inhibitors of MBD2 binding to methylated DNA, confirmation, biochemical, TR-FRET, DNA-binding domain, human; shares compounds with MBD2 inh; TR-FRET MBD2-DBD binding to methylated oligonucleotide; inhibition, % at 4.4 µM; 1,000 tested, 26% active; in the data active = inhibition above about 14%
* hit, by the source's call; i = inactive; · = no result given; ! = a repeat was not active. Cut-off read from the data, not from the text of the source, unless noted: active = inhibition above about 21%; inactive = the rest.

SMILES	LEDGF integ inh	MBD2 inh	Neddyl block	UHRF1 MBD2 ctr	proKLK7 act	Rin1 Abl inh	UHRF1 ctr MBD2	MBD2 confirm
CC(=O)c1cccc(-c2ccnc3c2CC(C(=O)NCc2ccccc2)O3)c1 (configuration not stated)	-4	-1	i	-2	0	-2	·	·
CCOc1ccc2oc(C(=O)OCC(=O)NC3CCCC3)c(C)c2c1	3	-6	·	-2	1	1	·	·
O=C(CSc1nnc(-c2ccco2)n1Cc1ccco1)c1ccc([N+](=O)[O-])cc1	7	0	·	3	1	·	·	·
O=C(NCc1ccccc1)c1ccc(Br)cc1Br	3	-1	i	15	0	-4	·	·
O=C(CN1C(=O)/C(=C/c2ccco2)SC1=S)Nc1ccc(C(=O)O)c(O)c1	90*	20*	i	79*	0	5	26*	7
O=C(OCc1ccccc1)[C@H](Cc1ccccc1)NC(=O)[C@@H]1CC=C[C@@H]2CCN(C3CCCCC3)C(=O)[C@@H]21	-1	2	·	-1	·	·	·	·
O=C(Cn1ccc(NC(=O)OCc2ccccc2)nc1=O)NCCN1CCOCC1	-3	-2	i	2	0	4	·	·
CCCc1cc(=O)[nH]c(SCC(=O)N2CCN(S(=O)(=O)c3ccc(C)cc3)C2)n1	2	2	i	2	0	0	·	·
Cc1ccccc1NS(=O)(=O)c1ccc2oc(=O)ccc2c1	-1	-3	i	3	0	-2	·	·
CSc1nsc(SCC(=O)Nc2ccc(C(N)=O)cc2)n1	-3	23*	i	0	-1	2	6	2
Cc1ccccc1Cn1cc(COC(=O)Nc2ccc(F)cc2)nn1	-1	0	·	4	0	·	·	·
CC(C)(C)C1CCc2onc(C(=O)NCc3ccc(F)cc3)c2C1 (configuration not stated)	1	17*	i	17	0	-2	2	2
Cc1cc(C)c[n+](C(C)C(=O)c2ccc(Cl)cc2)c1 (configuration not stated)	-1	3	i	-1	1	1	·	·
Cc1cc(Br)ccc1NC(=O)CNC(=O)c1cnn(C)c1	4	18*	i	1	1	1	7	2
CC1CCc2c(sc3ncn(CC(=O)N4CCCCC4)c(=O)c23)C1 (configuration not stated)	3	-3	i	0	0	2	·	·
Cc1nnc(SCC(=O)Nc2ccc(N(C)C)cc2)n(N)c1=O	-6	13*	i	-3	0	-1	2	3
COCCCNC(=O)CCc1c(C)c2cc3c(C)coc3cc2oc1=O	1	13*	·	-1	9	-3	1	5
Cc1cccc(-n2ccc(=O)c(C(=O)Nc3ccc(S(=O)(=O)Nc4onc(C)c4C)cc3)n2)c1	2	-2	i	0	1	4	·	·
Cc1cnc(NC(=O)c2cc(-c3ccccc3)nn2-c2ccccc2)s1	-3	25*	i	-1	0	-3	5	3
Nc1[nH]c(C(=O)c2ccccc2)c(-c2ccc3ccccc3c2)c1C(=O)NCc1ccc(-c2ccccc2)cc1	-2	0	·	-4	1	·	·	·
CCCc1nc2ccc(C)cn2c1Cc1ccsc1	-2	16*	i	22*	0	3	10	7
Nc1ccc(-c2c3ccc(=O)cc-3oc3cc(O)ccc23)cc1C(=O)O	4	-28	i	-46	5	-22	·	·
COC(=O)C1CN(C2CCCC2)CCS(=O)(=O)N1Cc1cn(Cc2ccc(OC)cc2)nn1 (configuration not stated)	5	16*	·	-4	0	·	4	2
Cc1ccc2nc(Cl)c3cc(C(=O)NCCCN4CCCC4)sc3c2c1	-3	15*	i	-4	0	-2	8	16*
O=C(Cn1cc(COc2ccccc2C(F)(F)F)nn1)c1ccc(O)cc1	8	15*	i	22*	0	1	11	9
SMILES	LEDGF integ inh	MBD2 inh	Neddyl block	UHRF1 MBD2 ctr	proKLK7 act	Rin1 Abl inh	UHRF1 ctr MBD2	MBD2 confirm
CC1(C)CC(NC(=O)c2ccc(F)cc2)CC(C)(C)N1	-2	1	i	2	0	-1	·	·
CCOC(=O)c1[nH]c(=O)[nH]c1CSc1nc(C)cc(C)n1	-4	-6	i	0	1	4	·	·
CCCn1c(N)c(N2CCCCC2)c(=O)n(CC(=O)Nc2ccc(OC(F)(F)F)cc2)c1=O	11	18*	i	24*	0	-3	15	2
CC1(C(=O)Nc2ccc3c(c2)OCO3)CCN1C(=O)CCC1CCCC1 (configuration not stated)	4	20*	i	0	0	2	2	2
COC(=O)C[C@@H]1CC[C@@H](NC(=O)C2CCC2)[C@@H](CO)O1	7	21*	i	23*	0	·	9	4
Cc1csc(NC(=O)c2cc3c(s2)-c2ccccc2OC3)n1	-2	-3	·	0	-602	2	·	·
CC(C)=CCC/C(C)=C/CNC(=O)C[C@H]1C[C@H](C(=O)N(C(C)C)C(C)C)[C@@]2(C)c3[nH]c4cc(-c5ccco5)ccc4c3CCN2C1=O	2	4	·	0	-4	-2	·	·
O=C1c2cccc3cccc(c23)C(=O)N1Cc1cccnc1	-2	-4	i	-1	0	-5	·	·
CCCn1c(N)c(N2CCCCC2)c(=O)n(CC(=O)Nc2ccccc2C)c1=O	-1	-5	i	-1	0	-2	·	·
O=C(COC(=O)c1cc2c(s1)CCC2)Nc1ccc(F)cc1	8	15*	i	28*	0	-2	32*	19*

Source: PubChem
